The text below walks through data of PubChem BioAssay (Tox21).

Unmarked numbers belong to inactive results. Inconclusive results are not listed. Activity calls are given as the source filed them. Unless noted, calls come from the whole dose curve; as a rule, active = well fitted curve in the direction sought with a large enough effect in the repeat runs; inconclusive = weak or mixed curves; inactive = no such curve, though single readings can be large; an effect the other way counts as inactive or inconclusive.

The nature of experiment [1]: qHTS assay to test for compound auto fluorescence at 460 nm (blue) in HEK293 cell free culture (AID 720681). In outline: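 Blue fluorescence (Ex 405/Em 460 nm, triamterene-equivalent) was read immediately after pin transfer of compound or DMSO into medium (DMEM, 10% FBS) without cells.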
A general note: qHTS replaces the single test concentration by a dilution series.

The nature of experiment [2]: qHTS assay to test for compound auto fluorescence at 535 nm (green) in HEK293 cell free culture (AID 720682). In outline:
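Cell-free medium (DMEM, 10% FBS) receives compound or DMSO by pintool. Plate read directly at Ex 485/Em 535 nm. Signal converted to fluorescein equivalency.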

Experiment [3] can be described thus: qHTS assay to test for compound auto fluorescence at 590 nm (red) in HEK293 cell free culture (AID 720683). In outline: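 Red-channel autofluorescence of compounds in culture medium (DMEM, 10% FBS), no cells, measured at 540/590 nm. Rose Bengal sodium is the reference fluorophore for equivalence.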
A short description of experiment [4]: qHTS assay to test for compound auto fluorescence at 590 nm (red) in HepG2 cell free culture (AID 720684). In outline:
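No cells present: MEM + 10% FBS only. Compound pinned in, red label read (540/590 nm). Activity = fluorescence equivalent to Rose Bengal sodium.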

Experiment [5] is described as follows: qHTS assay to test for compound auto fluorescence at 460 nm (blue) in HepG2 cell free culture (AID 720685). In outline: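 Cell-free plates of MEM plus 10% FBS received 23 nL compound or DMSO vehicle; blue-channel (405/460 nm) intensity scored against triamterene as reference fluorophore.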
A short description of experiment [6]: qHTS assay to test for compound auto fluorescence at 535 nm (green) in HepG2 cell free culture (AID 720686).
Experiment [7] can be described thus: qHTS assay to test for compound auto fluorescence at 460 nm (blue) in HepG2 cells (AID 720687). In outline: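 Blue-channel autofluorescence (Ex/Em 405/460 nm, triamterene-equivalent) was measured after 1 hr compound exposure at 37 C, 5% CO2. Cells were HepG2, plated overnight at 37 C in MEM plus 10% FBS.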
The target of experiment [8] is Glucocorticoid receptor (Homo sapiens) (UniProt P04150). Description: qHTS assay to identify small molecule agonists of the glucocorticoid receptor (GR) signaling pathway (AID 720691; active = well fitted activation curve with a large enough effect in the signal ratio in the repeat runs, not every such curve was filed as active; the % refers to the signal ratio). In outline: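 Compounds in DMSO, alongside positive controls, were added to GR-bla HeLa reporter cells and incubated 18 h at 37 C; GRE-driven beta-lactamase was detected by fluorescence after 2 h with FRET substrate at room temperature.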

Experiment [9] shares this target. Description: qHTS assay to identify small molecule antagonists of the glucocorticoid receptor (GR) signaling pathway (AID 720692; active = well fitted inhibition curve with a large enough effect in the signal ratio in the repeat runs, not every such curve was filed as active; the % refers to the signal ratio). The procedure, abridged:
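In a 1536-well cell format, compounds were added 4 h after seeding GR-bla HeLa cells, together with dexamethasone at 5 nM final; reporter activity was measured by FRET-substrate fluorescence following 18 h at 37 C.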

The nature of experiment [10]: qHTS assay to identify small molecule antagonists of the glucocorticoid receptor (GR) signaling pathway - cell viability counter screen (AID 720693). Note: nearly all actives have a fitted effect of over 55% in size.
A short description of experiment [11]: qHTS assay for identifying genotoxic compounds that show differential cytotoxicity against isogenic chicken DT40 cell lines with known DNA damage response pathways - wild type cell line (AID 743012). Note: nearly all actives have a fitted effect of over 60% in size. The procedure, abridged: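 Viability of DNA repair-proficient chicken DT40 cells was assessed by CellTiter-Glo luminescence following 40 h compound exposure at 37 C/5% CO2.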

Experiment [12] can be described thus: qHTS assay for identifying genotoxic compounds that show differential cytotoxicity against isogenic chicken DT40 cell lines with known DNA damage response pathways - Rev3 mutant cell line (AID 743014). Note: nearly all actives have a fitted effect of over 55% in size. Note: potency is the fitted concentration of half-maximal effect.
Experiment [13] in a line: qHTS assay for identifying genotoxic compounds that show differential cytotoxicity against isogenic chicken DT40 cell lines with known DNA damage response pathways - Rad54/Ku70 mutant cell line (AID 743015). Note: nearly all actives have a fitted effect of over 60% in size.
Experiment [14] is described as follows: qHTS assay to identify small molecule antagonists of the androgen receptor (AR) signaling pathway - cell viability counter screen (AID 743033; note: nearly all actives have a fitted effect of over 45% in size).
Experiment [15] in a line: qHTS assay to identify small molecule antagonists of the androgen receptor (AR) signaling pathway using the MDA cell line - cell viability counter screen (AID 743041; note: nearly all actives have a fitted effect of over 45% in size). The procedure, abridged:
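Using the breast carcinoma line MDA-kb2 AR-luc, test chemicals were co-incubated with R1881 for 16 h; CellTiter-Fluor reagent, added at 15.5 h, provided a fluorescence measure of live cells.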

The target of experiment [16] is Androgen receptor (Homo sapiens) (UniProt P10275). Description: qHTS assay to identify small molecule antagonists of the androgen receptor (AR) signaling pathway (AID 743035; active = well fitted inhibition curve with a large enough effect in the signal ratio in the repeat runs, not every such curve was filed as active; the % refers to the signal ratio). The procedure, abridged:
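Reporter HEK293 cells were exposed to compounds and R1881 overnight (16 h, 37C); beta-lactamase activity was then quantified by FRET fluorescence.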

Experiment [17] shares this target. Description: qHTS assay to identify small molecule agonists of the androgen receptor (AR) signaling pathway (AID 743036; active = well fitted activation curve with a large enough effect in the signal ratio in the repeat runs, with a control signal flat, not every such curve was filed as active; the % refers to the signal ratio). In outline: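 AR-bla HEK293 cells, 2,000/well; 4 h preincubation 37C/5% CO2; compound (DMSO) 16 h at 37C; LiveBLAzer B/G FRET substrate 2 h RT; fluorescence intensity read-out.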
Experiment [18] shares this target. Description: qHTS assay to identify small molecule agonists of the androgen receptor (AR) signaling pathway using the MDA cell line (AID 743040; note: nearly all actives have a fitted effect of over 20% in size). In outline: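 Stable MMTV-luciferase reporter in MDA-kb2 cells; note the promoter carries GR as well as AR response elements. 16 h compound treatment, 37C, 0% CO2; ONE-Glo luminescence endpoint.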
The target is the same in experiment [19]. Description: qHTS assay to identify small molecule antagonists of the androgen receptor (AR) signaling pathway using the MDA cell line (AID 743042; note: nearly all actives have a fitted effect of over 55% in size). The procedure, abridged: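 Antagonist mode: compounds plus R1881 agonist added to MDA-kb2 AR-luc cells, incubated 16 h at 37C. Luciferase reporter luminescence quantified, with multiplexed CellTiter-Fluor readout for cell viability.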
% is set by controls: 0 for no effect and ±100 for the full control effect.

Sequence of Glucocorticoid receptor (Homo sapiens) (P04150 whole entry, looked up): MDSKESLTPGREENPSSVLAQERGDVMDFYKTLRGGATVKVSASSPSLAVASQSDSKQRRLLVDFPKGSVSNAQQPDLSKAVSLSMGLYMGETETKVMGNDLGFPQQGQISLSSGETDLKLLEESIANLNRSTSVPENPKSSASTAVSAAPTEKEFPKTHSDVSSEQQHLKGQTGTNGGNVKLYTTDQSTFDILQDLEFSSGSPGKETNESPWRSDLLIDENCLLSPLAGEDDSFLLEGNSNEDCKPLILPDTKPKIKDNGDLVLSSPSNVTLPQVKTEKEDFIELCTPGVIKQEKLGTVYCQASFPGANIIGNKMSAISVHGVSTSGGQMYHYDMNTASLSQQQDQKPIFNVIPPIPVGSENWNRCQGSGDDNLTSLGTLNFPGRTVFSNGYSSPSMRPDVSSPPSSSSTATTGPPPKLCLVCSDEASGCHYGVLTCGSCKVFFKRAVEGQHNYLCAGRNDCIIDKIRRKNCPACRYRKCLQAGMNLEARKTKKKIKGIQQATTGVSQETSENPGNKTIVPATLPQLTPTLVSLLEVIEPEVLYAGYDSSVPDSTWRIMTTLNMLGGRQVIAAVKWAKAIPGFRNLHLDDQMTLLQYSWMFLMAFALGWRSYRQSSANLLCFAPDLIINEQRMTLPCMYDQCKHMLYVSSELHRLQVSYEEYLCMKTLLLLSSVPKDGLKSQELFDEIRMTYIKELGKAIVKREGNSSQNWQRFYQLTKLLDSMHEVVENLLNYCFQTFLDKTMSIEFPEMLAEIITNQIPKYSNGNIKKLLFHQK
Sequence of Androgen receptor (Homo sapiens) (P10275 whole entry, looked up): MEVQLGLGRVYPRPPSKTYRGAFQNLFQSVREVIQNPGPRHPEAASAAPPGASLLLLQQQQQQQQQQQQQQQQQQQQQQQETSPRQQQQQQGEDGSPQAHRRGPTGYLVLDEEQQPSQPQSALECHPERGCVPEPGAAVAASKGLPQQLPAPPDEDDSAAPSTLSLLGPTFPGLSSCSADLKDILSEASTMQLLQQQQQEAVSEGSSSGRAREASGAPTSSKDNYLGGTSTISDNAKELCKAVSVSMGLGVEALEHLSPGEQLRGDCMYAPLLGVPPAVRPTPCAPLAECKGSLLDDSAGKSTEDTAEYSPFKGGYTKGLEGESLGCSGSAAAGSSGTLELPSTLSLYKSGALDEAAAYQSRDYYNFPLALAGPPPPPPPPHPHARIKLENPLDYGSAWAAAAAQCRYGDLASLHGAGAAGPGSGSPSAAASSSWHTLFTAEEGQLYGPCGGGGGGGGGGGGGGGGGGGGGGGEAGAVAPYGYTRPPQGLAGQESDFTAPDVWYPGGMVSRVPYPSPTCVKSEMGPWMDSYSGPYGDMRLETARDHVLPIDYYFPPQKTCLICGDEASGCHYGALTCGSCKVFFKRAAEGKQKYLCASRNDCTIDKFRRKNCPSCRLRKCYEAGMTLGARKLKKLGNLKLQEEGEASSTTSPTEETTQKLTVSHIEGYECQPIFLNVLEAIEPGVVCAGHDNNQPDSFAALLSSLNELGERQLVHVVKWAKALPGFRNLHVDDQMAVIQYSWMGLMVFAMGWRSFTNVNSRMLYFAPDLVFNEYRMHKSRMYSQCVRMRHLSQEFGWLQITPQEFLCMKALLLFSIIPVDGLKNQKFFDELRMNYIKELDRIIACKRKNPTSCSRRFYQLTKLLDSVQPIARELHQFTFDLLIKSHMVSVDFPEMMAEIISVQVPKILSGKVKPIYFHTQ

Consider `CC(C)COC(=O)c1ccccc1O`, for which the Potency result in experiment [1], in [5], in experiment [7], in [8], in experiment [9] and in [11] was “inactive” in each case. For the same molecule, the Potency result in experiment [13] and in [15] was “inactive” in each case. The outcome in experiment [2], in experiment [3], in [4], in experiment [6], in experiment [10] and in experiment [14] was inactive. The Potency in experiment [12] is 24.3 µM (active).

For `COCc1ccc(COC)cc1`, the Potency entry in [1], in experiment [5], in experiment [7], in [11], in experiment [12] and in experiment [15] was “inactive” throughout. Besides, the call in [2], in [3], in experiment [4], in experiment [6], in experiment [10] and in [14] was inactive.

Regarding `COc1cc(O)cc(O)c1`, the Potency entry in [1], in experiment [5], in experiment [7], in experiment [11], in experiment [12] and in [15] was “inactive” each time. Further, the result in [2], in experiment [3], in [4], in [6] and in experiment [14] was inactive.

As for `COc1ccc(COC=O)cc1`, the Potency entry in experiment [1], in [5], in [7], in experiment [8], in experiment [9] and in experiment [11] was “inactive” each time. The Potency result in experiment [12], in experiment [13] and in [15] was “inactive” throughout. In addition, the outcome in experiment [2], in [3], in experiment [4], in experiment [10] and in experiment [14] was inactive.

For the molecule `Oc1cc(O)c2c(c1)O[C@H](c1ccc(O)c(O)c1)[C@H](O)C2`, the Potency entry in experiment [1], in [5], in experiment [7], in [8], in [9] and in experiment [11] was “inactive” each time. Further, the Potency entry in [12], in experiment [13] and in experiment [15] was “inactive” throughout. Besides, the call in experiment [2], in experiment [3], in experiment [4], in [6] and in experiment [14] was inactive.

As for `CSc1ccc(C=O)cc1`, the Potency result in experiment [1], in experiment [5], in [7], in [8], in [9] and in [11] was “inactive” in each case. Also, the Potency result in experiment [12], in experiment [13] and in experiment [15] was “inactive” in each case. Also, the call in experiment [2], in experiment [3], in experiment [6], in [10] and in experiment [14] was inactive.

Regarding `CO[Si](OC)(OC)OC`, the Potency entry in experiment [1], in [5], in experiment [7], in [8], in [9] and in experiment [15] was “inactive” in each case. In addition, the molecule was classed as inactive in [2], in [3], in experiment [4] and in experiment [14].

With `C=CCOc1nc(OCC=C)nc(OCC=C)n1`, the Potency result in experiment [1], in experiment [5], in [7], in [8] and in experiment [9] was “inactive” each time. Besides, the outcome in [2], in experiment [3], in experiment [4], in [6] and in experiment [14] was inactive.

As for `C=C[Si](OC)(OC)OC`, the Potency result in experiment [1], in experiment [5], in experiment [7], in [8], in [9] and in experiment [11] was “inactive” throughout. Further, the Potency entry in experiment [12], in experiment [13] and in experiment [15] was “inactive” each time. Further, the molecule was called inactive in experiment [2], in experiment [3], in experiment [4], in experiment [6] and in experiment [14].

Regarding `NS(=O)(=O)c1cc2c(cc1C(F)(F)F)NC(Cc1ccccc1)NS2(=O)=O` (centres undefined), the fluorescence, % of fluorescent control in experiment [1] was 0.419% [at 18.6 µM]; in experiment [3], 0.0682% [at 18.6 µM]; in experiment [5], -0.0286% [at 18.6 µM]; in experiment [7], 0.0124% [at 18.6 µM]. For the same molecule, in [2], the activity change was 0.196% [at 18.6 µM]. In [4], the fluorescence, % of Rose Bengal was -0.15% [at 18.6 µM]. Further, the fluorescence, % of fluorescein control in experiment [6] was -0.0871% [at 18.6 µM]. Besides, the molecule was called inactive in experiment [10], in [14], in experiment [17] and in experiment [19]. For the same molecule, the Potency entry in experiment [11], in experiment [12], in experiment [13], in experiment [16], in [18] and in experiment [15] was “inactive” throughout.

`CCC(=O)c1cccc(Cl)c1`: the Potency result in [1], in [5], in experiment [7], in [8], in [9] and in experiment [11] was “inactive” in each case. Moreover, the Potency result in [12], in experiment [13] and in experiment [15] was “inactive” in each case. For the same molecule, the result in experiment [2], in experiment [3], in experiment [10] and in experiment [14] was inactive.

For `CCCc1ccc(N)cc1`, the Potency entry in [1], in [5], in experiment [7], in experiment [11], in experiment [12] and in experiment [15] was “inactive” throughout. In addition, the outcome in experiment [2], in experiment [3], in experiment [4], in experiment [6], in experiment [10] and in experiment [14] was inactive.

For the molecule `O=C(O)C(O)[C@H](O)[C@@H](O)[C@H](O)[C@H](O)CO` (some centres undefined), the Potency result in experiment [1], in experiment [5], in experiment [7], in experiment [8], in experiment [9] and in experiment [11] was “inactive” throughout. The Potency entry in experiment [12] and in experiment [15] was “inactive” each time. The outcome in [2], in experiment [3], in [4], in experiment [6] and in experiment [14] was inactive.

On to `CC(C)(C)C(=O)/C=C/c1ccc(Cl)cc1`, for which the Potency entry in experiment [1], in experiment [5], in [7], in experiment [8], in [9] and in [11] was “inactive” in each case. The Potency result in experiment [15] was “inactive”. In addition, the molecule was classed as inactive in experiment [2], in [3], in experiment [4], in experiment [6] and in experiment [14].

For `CCCOCC(C)OCC(C)O` (centres undefined), the Potency entry in experiment [1], in [5], in experiment [7], in experiment [8], in [11] and in experiment [12] was “inactive” in each case. Also, the Potency entry in experiment [16], in experiment [18] and in experiment [15] was “inactive” throughout. Besides, the result in [2], in experiment [3], in [4], in experiment [10], in experiment [14] and in [19] was inactive.

Turning to `NC(=O)CCCCC1CCSS1` (centres undefined), the Potency result in experiment [1], in experiment [5], in experiment [7], in [8], in experiment [9] and in experiment [11] was “inactive” throughout. Also, the Potency result in experiment [12] and in [15] was “inactive” throughout. The molecule was called inactive in [2], in experiment [3], in [4], in experiment [6] and in experiment [14].
